# High-throughput results: PubChem, National Center for Advancing Translational Sciences (NCATS)
# Shiga inhibitor: inhibitors of Shiga toxin in Vero cells; Vero cells, Shiga toxin protein synthesis inhibition reporter; inhibition, % at 38.7 µM; actives 9.2% (n = 290,000); AID 2315; in the data active = inhibition mostly above about 28%, no sharp cut-off; inactive = mostly below about 43%; note: 0% is about no effect
# Sm TGR block: inhibitors of Schistosoma mansoni thioredoxin glutathione reductase; Potency, µM (series often up to 114 µM), inactives show at the highest dose activity change, negative = inhibition, most hits filed as inhibitors; actives 3% (n = 360,000); purified TGR, DTNB reduction, TNB absorbance 405 nm; Q962Y6; note: potency is the fitted concentration of half-maximal effect; % is set by controls: 0 for no effect and ±100 for the full control effect; nearly all actives have a fitted effect of over 60% in size
#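 TGR 20 nM + NADPH 100 uM (dispensed conc.), cpd preinc 15 min RT; start with NADPH (500 uM addition) then DTNB (15 mM addition). Kinetic TNB absorbance, 405 nm filter. Four-parameter Hill fit across titration.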
# Pf growth 96h: P. falciparum growth inhibition at 96 hour, primary screen for plastid delayed-death inhibitors | P. falciparum luciferase reporter growth, 96 h | Potency, µM (titrated, usually from 28.7 µM), without a hit: top-dose activity change, negative = inhibition, usual class: inhibitors | actives 6.9% (n = 320,000); note: potency is the fitted concentration of half-maximal effect; % is set by controls: 0 for no effect and ±100 for the full control effect
#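 Parasite growth measured via integrated firefly luciferase reporter in P. falciparum. Infected erythrocytes at 2% hematocrit, 0.05% parasitemia final were treated 96 hours at 37 C under 5% CO2, and luminescence was read.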
# Cycloheximide cs: affects cycloheximide protein synthesis inhibition readout, counter-screen; cell reporter, cycloheximide protein synthesis inhibition counterscreen; actives 12% (n = 300,000); max response, %; in the data active = max response mostly above about 13%, no sharp cut-off; inactive = mostly below about 14%; note: read at 38.3 µM for the half of the compounds with a filed dose; 0% is about no effect
# NS1 inh: blocks influenza NS1 protein function; Potency, µM (top dose mostly 46.1 µM), for the others: top-dose activity, positive = more growth; actives 0.4% (n = 270,000); calls by dose curve; note: potency is the fitted concentration of half-maximal effect; actives are rising curves; nearly all actives have a fitted effect of over 50% in size
#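 S. cerevisiae expressing influenza A NS1, grown in glucose, washed, then diluted 1:100 into pH 6.0 -URA galactose medium with 23 nl compound. Growth recovery read as OD600; NS1-free strain serves as control.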
# Pf growth 48h: P. falciparum growth inhibition at 48 hours (one generation); P. falciparum luciferase growth in erythrocytes, 48 h; Potency, µM (doses to about 28.7 µM), for the others: at the top dose activity change, negative = inhibition, usual class: inhibitors; actives 5.9% (n = 310,000); AID 504832; note: potency is the fitted concentration of half-maximal effect; % is set by controls: 0 for no effect and ±100 for the full control effect
#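 Luciferase-expressing P. falciparum in infected erythrocytes (2% hematocrit, 0.1% parasitemia final) in RPMI 1640/0.5% Albumax were exposed to compound for 48 hours at 37 C, 5% CO2; growth read as luminescence.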
# Active calls of the source: *; ? = inconclusive; / = no result given; [ ] = remark or other dose. Hits are enriched below; roughly 21% of the tested compounds scored in any of these assays. Unless noted, calls come from the whole dose curve; as a rule, active = well fitted curve in the direction sought with a large enough effect; inconclusive = small, poorly fitted or top-dose-only effect, or another doubt; inactive = no such curve, though single readings can be large; an effect the other way counts as inactive or inconclusive.
SMILES,Shiga inhibitor,Sm TGR block,Pf growth 96h,Cycloheximide cs,NS1 inh,Pf growth 48h
O=C(Nc1ccc(C(F)(F)F)cc1)c1ccc2nc[nH]c2c1,54*,0%,-6%,23*,-52%,0%
C/C(N)=C(/C#N)C(=O)COC(=O)c1cccc2ccccc12,95*,-16%,40%,37*,6%,58%
CC1=C(C(=O)Nc2ccc(C)cc2C)C(c2ccc(C(C)C)cc2)n2nc(C(F)(F)F)nc2N1 (centres undefined),/,0%,/,/,/,/
CCOC(=O)c1sc2c(c1C)c(=O)c(C(=O)OCC)cn2CC,15,-20%,8%,-2,0%,2.3µM*
COc1ccc(Nc2nc(OC)nc(N3CCN(c4ccc(OC)cc4)CC3)n2)cc1,1,-23%,?,0,-40%,9.3µM*
Cc1cccc(N2CCN(C(=S)Nc3ccc4nc(N5CCN(C)CC5)cc(C)c4c3)CC2)c1C,-23,-6%,?,-17,/,12µM*
Cc1ccc(Cn2nnc3c(=O)n(Cc4cc(C)ccc4C)cnc32)cc1,1,-2%,1.5µM*,4,3%,?
CCc1cccc(C)c1NC(=O)C1CCN(c2nn3c(=O)cc(C)nc3s2)CC1,-4,2%,9.3µM*,-7,6%,-11%
Cc1ccc2c(c1)C(c1ccncc1)=NNC(c1ccc(C(C)C)cc1)=N2,32*,1%,?,7,7%,?
Cc1ncsc1CCOC(=O)c1cccnc1,-4,-17%,14%,-4,-4%,10%
C/C(=N\Nc1ccc([N+](=O)[O-])cc1)c1ccc2c(c1)OCO2,81*,-1%,119%,30*,/,92%
O=C(NC(C(=O)c1ccccc1)N1CCCCCC1)c1ccco1 (centres undefined),-9,-2%,?,-4,5%,6%
COCCNC(=O)c1cc2sccc2n1C,-2,13%,13%,0,5%,16%
CS(=O)(=O)Nc1ccc(C2=NN(C(=O)c3ccco3)C(c3cccc(F)c3)C2)cc1 (centres undefined),-21,-20%,?,6,/,13µM*
CC(C)Cc1ccc(CN2CCCC(NC(=O)c3ccoc3)C2)cc1 (centres undefined),32,6%,64%,2,3%,10µM*
Cc1nn(C)c2c1c(-c1ccccc1)cc(=O)n2C(C)C(=O)NCc1ccc(F)cc1 (centres undefined),/,6%,/,/,/,/
CCCN(C(=O)c1ccc(OCC(C)C)cc1)c1c(N)n(Cc2ccccc2)c(=O)[nH]c1=O,/,-3%,?,/,/,8%
Cc1ccccc1Nc1nnc(SCc2cc([N+](=O)[O-])cc3c2OCOC3)s1,-5,0%,4.7µM*,6,0%,/
COC(=O)c1ccc(NC(=O)CSc2nc(=O)cc(N)n2-c2ccccc2)cc1,-3,1%,?,-2,-1%,-8%
Cc1sc(NC(=O)c2ccco2)c(C(c2cccnc2)N2CCC(C)CC2)c1C (centres undefined),2,18µM*,/,-4,-107%,1.9µM*
CCOc1cccc(OCCOCCN2CCCC2)c1,-1,9%,1%,-3,-5%,3%
CCCCOc1ccc(NC(=O)Nc2nnc(C)s2)cc1,28,7%,0%,10,8%,29%
CCOC(=O)c1ccccc1NC(=O)c1cn(CC(C)C)c(=O)c2cc(OC)c(OC)cc12,/,-17%,/,/,/,/
CCC(Oc1ccc(C)cc1)C(=O)Nc1ccc(S(=O)(=O)Nc2cc(C)on2)cc1 (centres undefined),-11,-4%,8.3µM*,-6,18%,8%
Cc1[nH]c2ccccc2c1/C=N/Nc1ccccn1,49,-14%,10µM*,15,-27%,0%
SMILES,Shiga inhibitor,Sm TGR block,Pf growth 96h,Cycloheximide cs,NS1 inh,Pf growth 48h
Cn1c(CNc2ccc(Cl)cc2)nc2ccccc21,110*,-5%,?,31*,-22%,37%
Cc1ccc2nc(SCc3nnc(-c4ccccc4Br)o3)[nH]c2c1,-22,3%,-9%,-1,-9%,3%
Cc1cc(N2CCOCC2)nc2ccc(NC(=S)N3CCCCC3C)cc12 (centres undefined),19,7%,?,31*,/,?
CCc1cc(C(=O)Nc2nc(-c3ccccn3)cs2)sc1C,/,-16%,?,/,/,4.1µM*
Cc1cc(NC(=O)CSc2nnc(-c3ccccc3Cl)o2)no1,-5,3%,4%,-2,-2%,-18%
COC(=O)[C@@H]1C[C@H]2CC[C@H](O)C[C@H]2N1Cc1ccccc1OS(=O)(=O)c1ccc(C)cc1,5,?,?,-1,0%,10µM*
Nc1ccc2c(c1)C/C(=C/c1ccco1)C2=O,123*,16µM*,274%,56*,1%,332%
CCCS(=O)(=O)c1nc(S(=O)(=O)c2ccc(C)cc2)c(NC(C)c2ccccc2)s1 (centres undefined),/,5µM*,/,/,/,/
CCc1ccc(C(=O)c2cn(CC(=O)Nc3ccc4c(c3)OCCO4)c3ccc(CC)cc3c2=O)cc1,/,-4%,/,/,/,/
Cc1nn(CC(=O)NCc2ccccc2Cl)c(=O)c2cccn12,/,7%,/,/,/,/
CCOc1ccccc1C(=O)Nc1cc(-c2ccc(C)cc2)no1,/,9%,/,/,/,/
Cc1oc(-c2ccc(Cl)cc2)nc1CSc1nnc(C)n2c1cc1sccc12,/,4%,/,/,/,/
COCCN1Cc2cccc(C(=O)Nc3cc(C)cc(C)c3)c2C1=O,-3,4%,5%,1,-6%,-12%
CC(=O)Nc1ccc(NC(=O)CSc2nnc(-c3cc(C)[nH]n3)n2N)cc1,-7,-11%,?,12,0%,-2%
O=C(Nc1cccc(C(=O)Nc2ccccc2F)c1)c1ccccc1,2,3%,8%,-4,-7%,18%
O=C(NNc1nc2ccccc2s1)Nc1ccccc1,29*,2%,175%,37*,9%,92%
Cn1c(=O)n(/N=C/c2ccccc2)c2ccccc21,45*,7%,84%,13,14%,65%
CCCn1c(SCC(=O)Nc2cc(S(=O)(=O)N3CCOCC3)ccc2OC)n[nH]c1=O,-12,-20%,1%,1,13%,2%
Fc1ccc(CNCc2ccc3c(c2)OCO3)cc1,24,-9%,5%,-3,14%,-7%
O=C(OCC(=O)N1CCc2ccccc21)c1ccccc1F,113*,6%,-9%,45*,-23%,121%
COc1ccc(-c2cc(=Nc3ccccc3)c3cc(C)ccc3o2)cc1,97*,-2%,65%,86*,-46%,84%
